Data on seven compounds can be found in PubChem BioAssay (NCI).

Each structure is given as a SMILES string. This is part of a sample that, as a whole, favours compounds with a hit. Of some 83,000 tested, about 20% had one in any assay.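 Note: values are percent growth. 100 is the growth of untreated cells, values between 100 and 0 indicate rising inhibition; between -100 and 0 indicates cell death.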 A number with no mark means an inactive call. Activity calls are given as the source filed them. How the source made its calls: active means growth percent below 10; inactive means the rest.

Test systems include SR leukemia; RPMI-8226 leukemia; OVCAR-8 ovarian; OVCAR-5 ovarian; SK-OV-3 ovarian; IGROV1 ovarian; OVCAR-3 ovarian; HS 578T breast; NCI/ADR-RES ovarian; T-47D breast; BT-549 breast; MDA-MB-435 melanoma; SW-620 colon; MCF7 breast; HCT-116 colon; HCC-2998 colon; KM12 colon.
What all share (test): NCI-60 one-dose screen, 48 h (100 = growth as untreated, 0 = no growth, -100 = all killed)
Details in all cases: 10 µM unless noted

Turning to `C=C(C)[C@@H]1CC[C@]2(C(=O)OC)CC[C@]3(C)[C@H](CC[C@@H]4[C@@]5(C)CC/C(=N\OCCC(=NCCC#N)NOCCC#N)C(C)(C)[C@@H]5CC[C@]43C)[C@@H]12`, the growth is 1.86% [100 µM] (active) in the assay with SR leukemia; 3.28% [100 µM] (active) with RPMI-8226 leukemia; 13.2% [100 µM] in the assay on OVCAR-8 ovarian; 50.6% [100 µM] with OVCAR-5 ovarian; 34.6% [100 µM] in the assay on SK-OV-3 ovarian; 18.8% [100 µM] in the assay with IGROV1 ovarian. For the same compound, the growth in the assay with OVCAR-3 ovarian was -34.5% [100 µM] (active); in the assay with HS 578T breast it was 24.3% [100 µM]; in the assay on NCI/ADR-RES ovarian it was 17.1% [100 µM]; in the assay on T-47D breast it was 15.1% [100 µM]; in the assay on BT-549 breast, 4.4% [100 µM] (active); in the assay with MDA-MB-435 melanoma, 14.6% [100 µM]. In addition, the growth is 22% [100 µM] in the assay on SW-620 colon; 12.4% [100 µM] in the assay on MCF7 breast; 4.16% [100 µM] (active) in the assay with HCT-116 colon; 26.9% [100 µM] in the assay on HCC-2998 colon; 10.9% [100 µM] in the assay on KM12 colon.

With `O=C1Nc2ccccc2/C1=C/C(=O)c1ccc(N2CCOCC2)cc1`, the growth in the assay with SR leukemia is 26.7%; in the assay with RPMI-8226 leukemia, 79.6%; in the assay on OVCAR-8 ovarian, 82.9%; with OVCAR-5 ovarian, 96.9%; in the assay on SK-OV-3 ovarian, 106%; with IGROV1 ovarian it was 70.3%. Further, the growth is 60.9% in the assay on OVCAR-3 ovarian; 84% in the assay with HS 578T breast; 100% in the assay on NCI/ADR-RES ovarian; 81.1% in the assay on T-47D breast; 97% in the assay with BT-549 breast; 96% in the assay on MDA-MB-435 melanoma. For the same compound, the growth in the assay on SW-620 colon is 51.6%; in the assay on MCF7 breast, 79.5%; in the assay with HCT-116 colon it was 92.2%; with HCC-2998 colon, 101%; in the assay with KM12 colon, 105%.

Take `CC(C)=CCC[C@](C)(O)[C@H]1CC[C@]2(C)[C@@H]1CC[C@@H]1[C@@]3(C)CC[C@H](OC(=O)CCC(=O)O)C(C)(C)[C@@H]3CC[C@]12C`: the growth was 29% [100 µM] in the assay on SR leukemia; 9.12% [100 µM] (active) in the assay on RPMI-8226 leukemia; 24.7% [100 µM] in the assay on OVCAR-8 ovarian; 41.7% [100 µM] with OVCAR-5 ovarian; 42.4% [100 µM] with SK-OV-3 ovarian; 15.3% [100 µM] with IGROV1 ovarian. Also, the growth was -32.1% [100 µM] (active) in the assay on OVCAR-3 ovarian; 41.2% [100 µM] in the assay on HS 578T breast; 29.9% [100 µM] in the assay on NCI/ADR-RES ovarian; 25.7% [100 µM] in the assay on T-47D breast; 25.5% [100 µM] with BT-549 breast; 6.66% [100 µM] (active) in the assay with MDA-MB-435 melanoma. The growth was 12.1% [100 µM] in the assay on SW-620 colon; 15.8% [100 µM] in the assay on MCF7 breast; 9.66% [100 µM] (active) in the assay with HCT-116 colon; 20.5% [100 µM] in the assay on HCC-2998 colon; -19% [100 µM] (active) in the assay with KM12 colon.

For `O=C1CN(Cc2ccc(C(=O)NO)cc2)C(=O)[C@@H](Cc2ccccc2)N1`, the growth in the assay with SR leukemia was 113%; with RPMI-8226 leukemia, 102%; with OVCAR-8 ovarian it was 95.6%; in the assay with OVCAR-5 ovarian, 101%; in the assay on SK-OV-3 ovarian it was 96.5%; with IGROV1 ovarian it was 106%. For the same compound, the growth in the assay with OVCAR-3 ovarian is 109%; in the assay with HS 578T breast it was 101%; with NCI/ADR-RES ovarian it was 110%; in the assay on T-47D breast, 93.2%; with BT-549 breast, 101%; with MDA-MB-435 melanoma, 100%. Also, the growth in the assay on SW-620 colon is 102%; in the assay with MCF7 breast, 96%; in the assay on HCT-116 colon it was 97.2%; in the assay with HCC-2998 colon, 109%; with KM12 colon, 104%.

For `C=C(C)[C@@H]1CC[C@]2(C(N)=O)CC[C@]3(C)[C@H](CC[C@@H]4[C@@]5(C)C/C(=C/c6cccnc6)[C@H](O)C(C)(C)[C@@H]5CC[C@]43C)[C@@H]12`, the growth is 12.8% [100 µM] in the assay with SR leukemia; 13.1% [100 µM] in the assay with RPMI-8226 leukemia; 21.9% [100 µM] in the assay with OVCAR-8 ovarian; 14.1% [100 µM] in the assay on OVCAR-5 ovarian; 31.6% [100 µM] in the assay on SK-OV-3 ovarian; 17.5% [100 µM] with IGROV1 ovarian. Further, the growth with OVCAR-3 ovarian was 29.1% [100 µM]; with HS 578T breast it was 43.2% [100 µM]; in the assay on NCI/ADR-RES ovarian it was 11.3% [100 µM]; in the assay with T-47D breast it was 16.1% [100 µM]; in the assay with BT-549 breast, 26.6% [100 µM]; in the assay on MDA-MB-435 melanoma, 9% [100 µM] (active). Besides, the growth was 18.8% [100 µM] with SW-620 colon; 11.3% [100 µM] in the assay with MCF7 breast; 7.1% [100 µM] (active) in the assay with HCT-116 colon; 19.5% [100 µM] with HCC-2998 colon; 14.2% [100 µM] in the assay with KM12 colon.

Take `O=C(N=c1n(-c2ccccc2)nc2n1CCN2C1=NCCN1C(=O)c1ccc(Cl)cc1)c1ccc(Cl)cc1`: the growth in the assay on SR leukemia is 73.9%; in the assay on RPMI-8226 leukemia, 73.2%; with OVCAR-8 ovarian, 78.7%; in the assay with OVCAR-5 ovarian it was 88.8%; in the assay with SK-OV-3 ovarian, 92.9%; in the assay with IGROV1 ovarian, 59%. Moreover, the growth was 53.6% in the assay on OVCAR-3 ovarian; 73.3% with NCI/ADR-RES ovarian; 50.1% with T-47D breast; 59.6% in the assay on BT-549 breast; 70.5% in the assay with MDA-MB-435 melanoma; 68.3% in the assay with SW-620 colon. The growth in the assay on MCF7 breast was 46%; in the assay with HCT-116 colon, 39.1%; in the assay with HCC-2998 colon, 85.8%; in the assay on KM12 colon it was 60.7%.

`CC1(C)CC[C@]2(C(=O)O)CC[C@]3(C)C(=CC[C@@H]4[C@@]5(C)C/C(=C/c6ccco6)C(=O)C(C)(C)[C@@H]5CC[C@]43C)[C@@H]2C1`: the growth in the assay with SR leukemia is 21.7% [100 µM]; in the assay with RPMI-8226 leukemia, 0.316% [100 µM] (active); in the assay with OVCAR-8 ovarian, 9.39% [100 µM] (active); in the assay on OVCAR-5 ovarian, -64.2% [100 µM] (active); in the assay on SK-OV-3 ovarian it was 0.149% [100 µM] (active); in the assay on IGROV1 ovarian, -38.7% [100 µM] (active). The growth was -70% [100 µM] (active) with OVCAR-3 ovarian; -5.24% [100 µM] (active) in the assay on HS 578T breast; -12.6% [100 µM] (active) with NCI/ADR-RES ovarian; -0.554% [100 µM] (active) with T-47D breast; -70.6% [100 µM] (active) with MDA-MB-435 melanoma; -32.8% [100 µM] (active) with SW-620 colon. Further, the growth with MCF7 breast is -8.44% [100 µM] (active); with HCT-116 colon, -71.8% [100 µM] (active); with HCC-2998 colon it was -58.1% [100 µM] (active); with KM12 colon, -65.9% [100 µM] (active).
